Screening data from PubChem.
ELG1 repair inh = blocks ELG1-dependent DNA repair in HEK293T cells; HEK293T ELG1-luciferase reporter, luminescence, 16 h; DNA damage induced by 5-fluorouridine; Potency, µM (highest dose often 46.1 µM), inactives show at the top dose activity change, negative = inhibition, hits mostly inhibitors; actives 2.3% (n = 330,000); AID 504467; further: on the % scale 0 is the no-effect control and ±100 the full control effect; nearly all actives have a fitted effect of over 55% in size
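Quantitative HTS, concentration-response format. 2,000 cells/well co-treated with 5-fluorouridine and compound, 16 hr in 5% CO2 at 37 °C; ONE-Glo luminescence read after 30 min.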
SMN2 splice up = SMN2 splice variant enhancement. HEK293 SMN2-luciferase splicing reporter, luminescence, 30-36 h. Potency, µM (top dose mostly 46.1 µM), inactives show top-dose activity change, positive = activation, hits mostly activators. actives 2.8% (n = 210,000); further: % of control where 0% means no effect; nearly all actives have a fitted effect of over 55% in size
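HEK293 cells carry an SMN2 minigene-luciferase reporter in which exon 7 inclusion puts luciferase in frame. Cells were seeded at 2000 cells/well, attached for 10-12 hours, then exposed to compounds for 30-36 hours at 37C before ONE-Glo luminescence.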
ELG1 genotoxic = induces genotoxicity in HEK293T cells with luciferase-tagged ELG1; HEK293T ELG1-luciferase reporter, luminescence, 16 h; actives 1.3% (n = 330,000); AID 504466; Potency, µM (top dose mostly 46 µM), without a hit: at the highest dose activity change, positive = activation, most hits filed as activators; further: % of control where 0% means no effect; nearly all actives have a fitted effect of over 60% in size
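Genotoxicity was scored as increased ELG1-luciferase reporter signal, measured by ONE-Glo luminescence (30 min, room temperature). Compound or vehicle exposure of the HEK293T reporter cells lasted 16 hr at 37°C.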
Rab9 promoter act = activates the Rab9 promoter. Huh7 Rab9 promoter-luciferase reporter, luminescence, 24 h. Potency, µM (doses to about 9.22 µM), for the others: at the top dose activation, negative = inhibition, actives largely listed as activators. actives 2.8% (n = 320,000); further: % of control where 0% means no effect; nearly all actives have a fitted effect of over 60% in size
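Huh7 cells stably carrying Rab9 promoter–luciferase reporter, plated 1500 cells/well, compound added after 2 h and incubated 24 h at 37 °C; luciferase luminescence then read after 10 min with detection reagent.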
NPC1 promoter act = activators of NPC1 promoter. Huh7 NPC1 promoter luciferase reporter, 24 h. Potency, µM (titrated, usually from 9.22 µM), without a hit: at the top dose activation, most hits filed as activators. actives 2.4% (n = 320,000); further: % of control where 0% means no effect; nearly all actives have a fitted effect of over 60% in size
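Luciferase expression driven by the NPC1 promoter was measured in stably transfected Huh7 cells after a 24 h compound incubation, using a luciferase reagent and a luminescence read.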
FLuc counter = firefly luciferase modulation, counter-screen for miR-21 project. purified FLuc, Km substrates, luminescence inhibition. Potency, µM (highest dose often 57.5 µM), without a hit: top-dose activity change, negative = inhibition, hits mostly inhibitors. P08659. AID 588342. actives 6.9% (n = 360,000);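 further: plate controls were vehicle for no effect and reference inhibitor for full effect; nearly all actives have a fitted effect of over 55% in size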
Target sequence (P08659 whole entry, looked up): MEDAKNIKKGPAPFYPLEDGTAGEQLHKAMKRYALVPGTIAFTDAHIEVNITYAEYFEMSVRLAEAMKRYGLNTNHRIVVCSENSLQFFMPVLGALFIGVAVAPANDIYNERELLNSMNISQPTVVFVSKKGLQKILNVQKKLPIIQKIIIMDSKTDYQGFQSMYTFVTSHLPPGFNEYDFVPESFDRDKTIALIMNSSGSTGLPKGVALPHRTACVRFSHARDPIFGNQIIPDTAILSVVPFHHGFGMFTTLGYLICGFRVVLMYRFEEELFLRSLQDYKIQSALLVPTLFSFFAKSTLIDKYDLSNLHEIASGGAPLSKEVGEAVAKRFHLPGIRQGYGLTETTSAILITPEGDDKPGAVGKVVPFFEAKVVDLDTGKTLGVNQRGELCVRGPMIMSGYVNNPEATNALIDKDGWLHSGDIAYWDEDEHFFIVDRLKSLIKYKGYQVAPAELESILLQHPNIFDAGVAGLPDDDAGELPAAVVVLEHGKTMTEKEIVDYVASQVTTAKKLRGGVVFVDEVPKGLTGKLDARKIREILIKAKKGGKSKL
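Purified P. pyralis luciferase, 10 nM final, with Km-level 10 uM D-luciferin and 10 uM ATP in 50 mM Tris acetate pH 7.5, 10 mM Mg acetate, 0.01% Tween-20, 0.05% BSA; 6-point qHTS titration about 60 µM downward; luminescence read.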
The depositor's hits bear a star; ? = inconclusive; nt = not tested or not shown; [ ] = another dose, or the depositor's remark. Sampled rows, rich in hits. Any-hit rate of the full collection: about 9.4%. The call rests on the fitted dose curve; in most records, active means well fitted curve in the direction sought with a large enough effect; inconclusive means small, poorly fitted or top-dose-only effect, or another doubt; inactive means no such curve, though single readings can be large; an effect the other way counts as inactive or inconclusive. Potency means the concentration at half of the fitted maximal effect.

SMILES	ELG1 repair inh	SMN2 splice up	ELG1 genotoxic	Rab9 promoter act	NPC1 promoter act	FLuc counter
CCOC(=O)c1c(C)[nH]c(C)c1S(=O)(=O)NCC(=O)NCc1ccc(C)cc1	nt	nt	nt	nt	nt	-1%
N#CC(C(=S)Nc1ccccc1)c1nc2ccccc2[nH]1 (stereo unspecified)	13µM*	nt	-9%	2%	3%	-6%
CCOC(=O)C1C(O)=CC(=O)CC1c1ccccc1 (stereo unspecified)	-1%	nt	5%	-3%	-1%	1%
O=S(=O)(c1ccccc1)N1CCN(c2nnc(-c3ccccc3)c3ccccc23)CC1	23µM*	nt	-11%	0%	-3%	6%
Cn1c(=O)c2c(nc(SCCCC#N)n2Cc2c(F)cccc2Cl)n(C)c1=O	16µM*	-5%	7%	-1%	-1%	4%
Cc1ccc(C)c(S(=O)(=O)c2nnn3c2nc(Nc2ccc(F)c(Cl)c2)c2sccc23)c1	nt	nt	nt	nt	nt	5%
COc1ccc(OC)c(S(=O)(=O)NCC(c2cccs2)S(=O)(=O)c2ccc(F)cc2)c1 (stereo unspecified)	nt	nt	nt	nt	nt	5%
Cc1nn(C)cc1/C=N/NC(=O)c1ccc2c(c1)OCO2	?	-16%	13%	-41%	0%	17µM*
COc1cc(Cl)c(C)cc1Nc1nc2ccccc2c2nnc(C)n12	nt	nt	nt	nt	nt	-1%
O=C(NCc1ccco1)c1ccc2c(c1)C(=O)c1ccccc1-2	?	-7%	15µM*	16%	4%	?
O=C(Nc1ccccc1)c1ccccc1O	?	-4%	?	26%	26%	11µM*
Cc1cccc(-c2nc3c4ccccc4nc(NCc4ccc(Cl)cc4)n3n2)c1	nt	9%	nt	nt	nt	-11%
CCOc1cc(S(=O)(=O)N2CC=C(c3ccc(F)cc3)CC2)c(OCC)cc1-n1cnnn1	5.8µM*	2%	-6%	-21%	-35%	1%
COc1ccc(/C=C/c2nc3cc(-c4ccccc4)ccc3o2)cc1O	?	-91%	-1%	5%	1%	9.5µM*
O=C(Nc1ccc(N2CCOCC2)c([N+](=O)[O-])c1)c1ccco1	?	13µM*	7%	?	26%	17µM*
COc1cc(CN2CCc3nc(Nc4ccc5c(c4)OCCO5)ncc3C2)cc(OC)c1OC	nt	nt	nt	nt	nt	15µM*
COc1cc(-c2noc(-c3ccc(NCc4ccccc4)c([N+](=O)[O-])c3)n2)cc(OC)c1OC	nt	nt	nt	nt	nt	15µM*
O=C(c1ccccc1-c1nc2ccccc2[nH]1)N1CCOCC1	-7%	21%	0%	0%	1%	3%[2.3 µM]
Cc1cc(=O)n(CCc2ccccc2)c(O)c1C#N	?	1%	3%	?	20%	13µM*
O=C(CCNS(=O)(=O)c1ccccc1F)N1CCN(C/C=C/c2ccccc2)CC1	-7%	nt	-3%	-4%	-8%	2%
COc1ccc(OC)c(/C=N/N=C(\N)c2nonc2N)c1	6%	nt	1%	-3%	-1%	?
COc1ccc(Cn2c(O)c(C=Nc3ccc(OC)cc3)c3ccccc3c2=O)cc1	-20%	22%	1%	-1%	-8%	-2%
CC(=O)c1cccc(NC(=S)NC(=O)c2cncc(Br)c2)c1	?	nt	10%	?	2.5µM*	?
COc1cccc(C(=O)NNC(=S)NC2CCCCC2)c1	?	?	11%	2.2µM*	?	?
Cc1ccc(NC(=O)NNS(=O)(=O)c2ccc(Br)cc2)cc1	-2%	11%	3%	-1%	-2%	-3%
SMILES	ELG1 repair inh	SMN2 splice up	ELG1 genotoxic	Rab9 promoter act	NPC1 promoter act	FLuc counter
CC(C)N1C(=O)/C(=C/c2nc3ccccc3c(=O)n2-c2ccccc2)c2ccccc21	21µM*	-95%	-53%	-1%	-10%	-13%
O=C(CCCn1c2ccccc2c(=O)c2ccccc21)Nc1ccc(F)cc1Cl	nt	-32%	nt	nt	nt	-15%
Cc1ccc(O)c(C(=O)CC(=O)c2ccc(Cl)cc2)c1	?	nt	?	?	15%	24µM*
COc1ccc(Br)cc1CNC(=O)c1cnc2sc(N3CCCCCC3)nn2c1=O	nt	nt	nt	nt	nt	-15%
CCN1CCN(c2cc(C)c3cc(NC(=O)CCC(=O)N4CCN(c5ccccc5OC)CC4)ccc3n2)CC1	?	nt	2%	5%	14%	15µM*
Cc1csc(SCCN2C(=O)c3ccccc3C2=O)n1	?	8%	?	?	?	13µM*
Cc1ccc(OCCOc2ccc(Cl)cc2Cl)c([N+](=O)[O-])n1	?	-14%[1.84 µM]	?	27%	?	17µM*
CN(CC(=O)O)CC(=O)O	nt	-18%[9.22 µM]	nt	nt	nt	nt
Cn1c(C2CCCCC2)nc2ccccc21	29%	nt	7%	-3%	-3%	-11%
Cc1cc(NC(=O)N2CCC(CN3CCCCCC3)CC2)ccc1Br	nt	nt	nt	nt	nt	3%
O=C(Nc1ccc2c(c1)OCCO2)c1ccc(Cl)cc1Cl	?	nt	?	0.28µM*	0.45µM*	1.2µM*
CCOC(=O)CN1C(=O)N[C@@H](c2cccc(C(F)(F)F)c2)[C@H](C(=O)OC)[C@H]1C	nt	0%[9.22 µM]	nt	nt	nt	nt
CCC1CCCCN1CCCNC(=O)c1[nH]c2ccccc2c1Sc1ccc(Cl)cc1 (stereo unspecified)	nt	nt	nt	nt	nt	-3%
Cc1cccc(CSc2nnc(-c3ccco3)n2C)c1	?	-3%	12%	1%	28%	-18%
CCc1ccc(NC(=O)COc2cccc(-n3cnnn3)c2)cc1	13%	nt	4%	-3%	-2%	19µM*
Cc1ccn2c(NC3CCCC3)c(-c3cccs3)nc2c1	?	9%	-3%	?	16%	19µM*
COC(=O)c1sccc1NC(=O)Nc1ccc(C)cc1C	-7%	nt	10%	7%	5%	-18%
Nc1ccc(-c2nnc(-c3ccc(N)cc3)o2)cc1	?	nt	16µM*	3.5µM*	3.5µM*	3.4µM*
O=C(/C=C/c1ccco1)Nc1ccc(N2CCCC2)cc1	?	16µM*	?	2.8µM*	3.5µM*	2.4µM*
